Screening results from PubChem.
Anthrax LF inh2 – Bacillus anthracis LF protease inhibitors, primary screen, biochemical, multiplex microsphere, MLPCN library | Lethal factor (Bacillus anthracis), P15917 | multiplex microsphere protease cleavage assay | inhibition, % at 10 µM | hit rate 0.12% among 360,000; also: plate controls were buffer without enzyme for full effect and enzyme alone for no effect
BoNT A protease – BoNT/A light chain protease inhibitors, primary screen, biochemical, flow cytometry, MLPCN library. hit rate 0.17% among 360,000. AID 588499, 2011. inhibition, % at 10 µM. Botulinum neurotoxin type A light chain protease (Clostridium botulinum A str. ATCC 3502). multiplex microsphere protease substrate cleavage; also: plate controls were buffer without enzyme for full effect and enzyme alone for no effect
BoNT-F LC inh – BoNT/F light chain protease inhibitors, primary screen, biochemical, flow cytometry, MLPCN library; Botulinum neurotoxin type F light chain protease (Clostridium botulinum); Multiplex microsphere protease cleavage assay; inhibition, % at 10 µM; hit rate 0.22% among 360,000; AID 588497, 2011; in the data active = inhibition above about 35%, passing the limit was not always enough; inconclusive = no clear call, values can overlap the other calls; also: plate controls were buffer without enzyme for full effect and enzyme alone for no effect
Autofluor counter – counter-screen for toxin protease inhibitors: compound fluorescence. compound autofluorescence counterscreen, microsphere flow cytometry; stronger effect = higher value. fluorescence intensity (concentration not given with the values). hit rate 3.1% among 360,000; in the data active = fluorescence intensity above about 16000; inconclusive = no clear call, values can overlap the other calls
FBA Mtb inh – Mtb FBA enzyme inhibitors, primary screen, biochemical, fluorescence, strain H37Rv; inhibition, % at 1 µM; purified M. tuberculosis FBA, fluorescence read-out; hit rate 2.3% among 360,000; in the data active = inhibition above about 27%;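 also: 0% = vehicle and 100% = reference inhibitor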
Target sequence (P9WQA3 whole entry, looked up): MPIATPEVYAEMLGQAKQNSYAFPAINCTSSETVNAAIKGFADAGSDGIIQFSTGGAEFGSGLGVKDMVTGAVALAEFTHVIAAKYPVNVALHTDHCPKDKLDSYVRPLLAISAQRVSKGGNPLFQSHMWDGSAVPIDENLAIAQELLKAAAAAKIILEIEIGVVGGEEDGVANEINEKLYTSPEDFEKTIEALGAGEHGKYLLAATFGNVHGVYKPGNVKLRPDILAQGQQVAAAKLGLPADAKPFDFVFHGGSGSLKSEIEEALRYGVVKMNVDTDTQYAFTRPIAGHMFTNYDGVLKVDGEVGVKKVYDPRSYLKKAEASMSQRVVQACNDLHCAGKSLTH
GDH-TPI inh – GDH-TPI coupling enzyme inhibitors, primary screen, artefact control for M. tuberculosis FBA inhibitor project, biochemical, absorbance, full deck; GDH-TPI coupled enzyme counterscreen, NADH absorbance; inhibition, % at 4.8 µM; hit rate 1.2% among 360,000; AID 588335, 2011; in the data active = inhibition above about 30%;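 also: 0% = DMSO wells and 100% = wells lacking the enzyme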
The depositor's hits bear a star. A selection: hits, their analogues and other compounds. The true share with any hit is near 6.6%. Rule as the data show it, unless noted: active = inhibition above about 30%; inconclusive = no clear call, values can overlap the other calls; inactive = below that.

O=C(Oc1ccc(/C=N/NC(=O)c2ccco2)cc1)c1ccccc1 was read as Anthrax LF inh2 3, BoNT A protease 0, BoNT-F LC inh 2, Autofluor counter 6503, FBA Mtb inh 2 and GDH-TPI inh 12.
`O=C(Nc1ccc2oc(-c3ccccc3)nc2c1)c1ccc2c(c1)OCCO2` gave Anthrax LF inh2 -1, BoNT A protease 0, BoNT-F LC inh 2, Autofluor counter 22968*, FBA Mtb inh 10 and GDH-TPI inh 14.
For O=C(COC(=O)c1ccc2ccccc2n1)c1ccc(F)cc1 the results were Anthrax LF inh2 0, BoNT A protease 1, BoNT-F LC inh 1, Autofluor counter 4170, FBA Mtb inh -1 and GDH-TPI inh 6.
`CCN(CC)c1ccc(/C=N/NC(=O)CCC(=O)NCc2ccccc2)c(O)c1` gave Anthrax LF inh2 0, BoNT A protease 0, BoNT-F LC inh -1, Autofluor counter 1968, FBA Mtb inh 5 and GDH-TPI inh 40*.
Screening COc1ccc(CN2C(=O)c3cccnc3C2O)cc1 (stereo unspecified) returned Anthrax LF inh2 -9, BoNT A protease -3, BoNT-F LC inh -43, Autofluor counter 3920, FBA Mtb inh 0 and GDH-TPI inh -6.
Cc1c(OC(C)C(=O)NCCCN2CCOCC2)ccc2c3c(c(=O)oc12)CCC3 (stereo unspecified) was read as Anthrax LF inh2 3, BoNT A protease 12, BoNT-F LC inh 12, Autofluor counter 4005, FBA Mtb inh 18 and GDH-TPI inh 11.
Cc1cccnc1NC1(C(F)(F)F)N=C2SCCN2C1=O (stereo unspecified) was read as Anthrax LF inh2 1, BoNT A protease 0, BoNT-F LC inh -3, Autofluor counter 3149, FBA Mtb inh 1 and GDH-TPI inh -4.
For Cc1ccc(S(=O)(=O)N2CCN(C(=O)N(C)C)CC2)cc1C the results were Anthrax LF inh2 -1, BoNT A protease 1, BoNT-F LC inh -8, Autofluor counter 2982, FBA Mtb inh 0 and GDH-TPI inh -6.
`CC(=O)c1cc(F)c(N2CCCC2)cc1C` gave Anthrax LF inh2 1, BoNT A protease 0, BoNT-F LC inh 15, Autofluor counter 5173, FBA Mtb inh 1 and GDH-TPI inh 20.
For CCC(C)(C)C1CCC2(CC1)NC(=O)N(CC(=O)N1CCN(C(=O)c3ccco3)CC1)C2=O (stereo unspecified) the results were FBA Mtb inh 0 and GDH-TPI inh -5.
Screening Cc1ccc(/C(O)=C2/C(=O)C(=O)N(CCN3CCOCC3)C2c2cccnc2)cc1 (stereo unspecified) returned Anthrax LF inh2 -5, BoNT A protease 0, BoNT-F LC inh -2, Autofluor counter 9798, FBA Mtb inh -1 and GDH-TPI inh 33*.
Screening CCc1cc(=O)oc2c(CNCc3ccc(OC)cc3OC)c(O)c(Cl)cc12 returned Anthrax LF inh2 22, BoNT A protease 0, BoNT-F LC inh 4, Autofluor counter 3561, FBA Mtb inh active and GDH-TPI inh 16.
Screening Cc1cc([N+](=O)[O-])nn1Cc1c(F)c(F)c(F)c(F)c1F returned Anthrax LF inh2 -16, BoNT A protease 10, BoNT-F LC inh 14, Autofluor counter 18842*, FBA Mtb inh 0 and GDH-TPI inh -5.
CCCCCC(=O)N1C[C@@H](n2cc(C3CC3)nn2)[C@H](O)C[C@@H]1c1ccc(Cl)cc1 was read as Anthrax LF inh2 3, BoNT A protease -1, BoNT-F LC inh -7, Autofluor counter 3333, FBA Mtb inh 3 and GDH-TPI inh 1.
COc1ccc(/C=N/NC(=O)C2CCN(c3ncc(C(F)(F)F)cc3Cl)CC2)cc1 was read as Anthrax LF inh2 -2, BoNT A protease inconclusive, BoNT-F LC inh -1, Autofluor counter 22271*, FBA Mtb inh -4 and GDH-TPI inh 1.
`Cc1nn(Cc2ccc(C(=O)Nc3ccccc3C(F)(F)F)o2)c(C)c1Br` gave Anthrax LF inh2 -2, BoNT A protease 0, BoNT-F LC inh -1, Autofluor counter 23948*, FBA Mtb inh 3 and GDH-TPI inh -9.
`COc1ccc(N=Cc2c(O)n(-c3cccc(C)n3)c(=O)c3ccccc23)c(OC)c1` gave Anthrax LF inh2 63*, BoNT A protease 4, BoNT-F LC inh inconclusive, Autofluor counter 3217, FBA Mtb inh 1 and GDH-TPI inh 20.
For CCN(CC)C(=O)CSc1nnc(-c2ccncc2)n1N the results were Anthrax LF inh2 -2, BoNT A protease 0, BoNT-F LC inh 2, Autofluor counter 16267*, FBA Mtb inh 3 and GDH-TPI inh 6.
Screening O=C(N/N=C\c1c(O)ccc2ccccc12)c1ccc(S(=O)(=O)N2CCCCC2)cc1 returned Anthrax LF inh2 4, BoNT A protease 32*, BoNT-F LC inh -2, Autofluor counter 3033, FBA Mtb inh 0 and GDH-TPI inh 9.
For CC(NC(=O)c1ccco1)C(=O)Nc1nccs1 (stereo unspecified) the results were Anthrax LF inh2 0, BoNT A protease 0, BoNT-F LC inh 1, Autofluor counter 3649, FBA Mtb inh 3 and GDH-TPI inh -2.
Screening Oc1ccc(-c2nc(-c3ccc(O)c(O)c3)cs2)cc1 returned Anthrax LF inh2 -10, BoNT A protease 2, BoNT-F LC inh -2, Autofluor counter 8394, FBA Mtb inh -2 and GDH-TPI inh -4.
For Cc1sc2ncnc(NCC3CCCO3)c2c1C (stereo unspecified) the results were Anthrax LF inh2 1, BoNT A protease 0, BoNT-F LC inh 4, Autofluor counter 3278, FBA Mtb inh 1 and GDH-TPI inh 0.
`O=C(O)c1ccc(NC(=S)NC(NC(=O)c2ccco2)C(Cl)(Cl)Cl)cc1` (stereo unspecified) gave Anthrax LF inh2 -5, BoNT A protease -4, BoNT-F LC inh -9, Autofluor counter 25206*, FBA Mtb inh -2 and GDH-TPI inh 1.
Screening COC(=O)CC1COc2ccccc2N1C(=O)c1ccc(C(C)(C)C)cc1 (stereo unspecified) returned Anthrax LF inh2 0, BoNT A protease inconclusive, BoNT-F LC inh 0, Autofluor counter 20115*, FBA Mtb inh -4 and GDH-TPI inh 11.
